According to article PMC4336329 (PLoS ONE, 2015):
Hit rate of the full screen: of about 310,000 compounds, about 14,000 (4.5%) showed an effect of 50% or more. Effects have a minus sign here. The full list was thinned out, with strong results kept by preference.

These molecules were tested against human ether-à-go-go-related gene (hERG) potassium channel (human, UniProt Q12809) (assay: primary screen, population patch clamp on CHO cells stably expressing hERG; higher = less effect of the substance).
Chain of human ether-à-go-go-related gene (hERG) potassium channel (Q12809 whole entry, looked up): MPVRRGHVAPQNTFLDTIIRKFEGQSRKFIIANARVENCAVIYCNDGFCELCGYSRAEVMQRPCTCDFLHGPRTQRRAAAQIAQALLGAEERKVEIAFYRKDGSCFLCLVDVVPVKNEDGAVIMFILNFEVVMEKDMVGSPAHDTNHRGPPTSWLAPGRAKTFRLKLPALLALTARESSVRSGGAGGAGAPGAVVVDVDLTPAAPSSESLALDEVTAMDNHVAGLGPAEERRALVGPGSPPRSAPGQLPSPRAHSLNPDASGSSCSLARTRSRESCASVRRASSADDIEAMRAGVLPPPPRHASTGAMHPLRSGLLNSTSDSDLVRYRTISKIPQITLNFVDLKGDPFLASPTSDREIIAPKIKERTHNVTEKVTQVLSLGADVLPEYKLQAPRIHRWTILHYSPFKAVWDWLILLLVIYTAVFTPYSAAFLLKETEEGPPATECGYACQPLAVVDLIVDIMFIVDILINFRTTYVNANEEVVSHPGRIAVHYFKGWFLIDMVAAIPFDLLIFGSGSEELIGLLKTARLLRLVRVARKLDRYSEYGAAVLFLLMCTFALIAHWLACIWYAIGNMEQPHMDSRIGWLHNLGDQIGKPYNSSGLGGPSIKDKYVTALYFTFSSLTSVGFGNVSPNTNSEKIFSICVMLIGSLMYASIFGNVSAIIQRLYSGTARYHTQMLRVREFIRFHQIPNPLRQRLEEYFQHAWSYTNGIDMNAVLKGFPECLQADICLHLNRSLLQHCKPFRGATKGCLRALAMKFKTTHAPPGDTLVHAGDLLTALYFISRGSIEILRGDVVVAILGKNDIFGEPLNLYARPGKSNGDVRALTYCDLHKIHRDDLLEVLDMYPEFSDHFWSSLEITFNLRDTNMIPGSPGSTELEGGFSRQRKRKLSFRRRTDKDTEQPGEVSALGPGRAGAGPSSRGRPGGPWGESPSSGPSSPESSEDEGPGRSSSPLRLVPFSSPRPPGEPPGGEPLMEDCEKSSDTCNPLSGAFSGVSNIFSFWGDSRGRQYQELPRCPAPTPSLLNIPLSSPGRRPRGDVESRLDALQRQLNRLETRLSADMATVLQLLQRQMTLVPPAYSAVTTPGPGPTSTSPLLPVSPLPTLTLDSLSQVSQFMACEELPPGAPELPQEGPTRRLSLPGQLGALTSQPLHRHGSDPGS
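Further: peak tail current of the secondary pulse compared with the same well before compound.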

First: Cc1sc2ncnc(SCC(=O)c3ccc(Cl)s3)c2c1C
Second: NC(=O)CSc1nnc(-c2ccncc2)n1-c1ccc(Cl)cc1
The “hERG current change (%, negative = inhibition) at 10uM” value of the first is higher: 18.3% for the first, -21.5% for the second.

Going from `Cc1cc(NC(=O)CN2CCCCC2)no1.O=C(O)C(=O)O` to `Cc1c(Br)cc(C(=O)N2CCCC2)c(C)c1C`, the “hERG current change (%, negative = inhibition) at 10uM” value falls from 18.8% to 0.525%.

Compared with `Cc1ccc2ccc3cccc4ccc1c2c34`, `CCOC(=O)c1cn2nc(Oc3ccc(OC)cc3)ccc2n1` is lower in “hERG current change (%, negative = inhibition) at 10uM” value: 14% for the first, 4.29% for the second.

First: S=c1[nH]nc(COc2ccccc2)n1/N=C/C=C/c1ccco1
Second: COc1cccc(-n2c(COc3ccccc3C)nnc2SCC(=O)O)c1
The “hERG current change (%, negative = inhibition) at 10uM” value of the first is higher: 3.42% for the first, 1.56% for the second.

Going from `CC(NC(=O)Nc1cccc(Cl)c1)C(c1cccs1)N1CCCC1` (stereo not drawn) to `CC(NC(=O)Nc1ccc([N+](=O)[O-])cc1)C(c1cccs1)N1CCCC1` (stereo not drawn), the “hERG current change (%, negative = inhibition) at 10uM” value falls from -22.8% to -60.1%.

Compared with `CC(NC(=O)Nc1ccccc1)C(c1cccs1)N1CCN(C)CC1` (stereo not drawn), `CCOC(=O)N1CCN(C(=O)CN(c2cc(Cl)ccc2OC)S(=O)(=O)c2ccccc2)CC1` is lower in “hERG current change (%, negative = inhibition) at 10uM” value: -17.8% for the first, -19.4% for the second.

First: COc1ccc(NC(=S)N2CCN(S(C)(=O)=O)CC2)cc1OC
Second: CCc1cc(C(=O)N2CCN(c3ccccc3OC)CC2)sc1C
The “hERG current change (%, negative = inhibition) at 10uM” value of the first is higher: 4.68% for the first, -15% for the second.

Compared with `Cc1ccc(C(=O)O/N=C(\N)Cc2cccs2)c(Cl)c1`, `O=C(COC(=O)/C=C/c1ccc(F)cc1)NCc1cccs1` is higher in “hERG current change (%, negative = inhibition) at 10uM” value: 0.558% for the first, 8.26% for the second.

First: O=C(c1nc2ccccn2c1CN1CCCC(OCc2ccccc2)C1)N1CCCC1 (stereo not drawn)
Second: O=C(c1nc2ccccn2c1CN1CCC(Cc2ccccc2)CC1)N1CCCC1
The “hERG current change (%, negative = inhibition) at 10uM” value of the first is higher: -44.8% for the first, -70.7% for the second.

Going from `COC1CCN(Cc2c(C(=O)N3CCN(C4CCCCC4)CC3)nc3ccccn23)CC1` to `Cc1cccc(OC2CCN(Cc3c(C(=O)N4CCCC4)nc4ccccn34)CC2)c1`, the “hERG current change (%, negative = inhibition) at 10uM” value falls from 5.42% to -59.4%.

Going from `Cc1cccc(CN2CCC(Oc3ccc(C(=O)N4CCCCC4)cc3)CC2)c1` to `O=C(c1nc2ccccn2c1CN1CCN(c2ccccc2O)CC1)N1CCCC1`, the “hERG current change (%, negative = inhibition) at 10uM” value rises from -21.9% to 34.7%.

First: CCCCCCNS(=O)(=O)c1ccc(NC(=O)C2CCCO2)cc1 (stereo not drawn)
Second: CC(C)c1ccc(NC(=O)c2ccc(NS(C)(=O)=O)cc2)cc1
The “hERG current change (%, negative = inhibition) at 10uM” value of the first is lower: -21.8% for the first, 3.29% for the second.

First: Cc1ccc2sc(N3CCN(C(=O)C4=COCCO4)CC3)nc2c1C
Second: CCOC(=O)C1CCN(C(=O)CN(c2ccc3c(c2)OCCO3)S(C)(=O)=O)CC1
The “hERG current change (%, negative = inhibition) at 10uM” value of the first is lower: -15.6% for the first, -4.03% for the second.

Going from `COc1ccc(OCc2cccc(C(=O)NN)c2)cc1` to `COC(=O)c1ccc(OCCn2cnc3ccccc3c2=O)cc1`, the “hERG current change (%, negative = inhibition) at 10uM” value falls from 2.35% to -11.2%.

First: CC1CCCC(C)N1C(=O)c1cc(F)c(F)cc1Cl (stereo not drawn)
Second: Cc1cc(Cl)ccc1C(=O)C1CCCN(C(=O)c2ccc3ncccc3c2)C1 (stereo not drawn)
The “hERG current change (%, negative = inhibition) at 10uM” value of the first is higher: 16.1% for the first, -29.5% for the second.

Going from `COc1ccc(CCNC(=O)C/C(C)=N/NC(=O)C2CCCCC2)cc1OC` to `CC(C)C(NC(=O)C1CCCCC1)C(=O)Nc1ccncc1` (stereo not drawn), the “hERG current change (%, negative = inhibition) at 10uM” value rises from 8.79% to 9.18%.

Compared with `CCN(C(=O)C(C)OC(=O)CCCNC(=O)c1ccc(Cl)cc1)c1ccccc1` (stereo not drawn), `CC(OC(=O)CCCNC(=O)c1ccc(Cl)cc1)C(=O)N(C)Cc1ccccc1` (stereo not drawn) is lower in “hERG current change (%, negative = inhibition) at 10uM” value: -25.1% for the first, -54.2% for the second.

Compared with `COc1ccc(CN(C)C(=O)CCCNC(=O)c2ccc(Cl)cc2)cc1`, `COc1cccc(CNCC(O)(c2ccc(Cl)cc2)c2ccc(Cl)cc2)c1` is higher in “hERG current change (%, negative = inhibition) at 10uM” value: -26.6% for the first, -12.2% for the second.

Compared with `Cc1ccc(N2CC(C)Cn3c2nc2c3c(=O)[nH]c(=O)n2C)cc1C` (stereo not drawn), `Cc1ccc(NS(=O)(=O)c2ccc3c(c2)n(C)c(=O)n3C)cc1C` is higher in “hERG current change (%, negative = inhibition) at 10uM” value: -10.9% for the first, 14.2% for the second.

First: O=C(C1=C(O)C(=O)N(CCN2CCOCC2)C1c1ccc(Cl)cc1)c1cc2ccccc2o1 (stereo not drawn)
Second: O=C(c1ccc(Cl)cc1)C1CCCN(Cc2ccc3ncccc3c2)C1 (stereo not drawn)
The “hERG current change (%, negative = inhibition) at 10uM” value of the first is higher: 10.3% for the first, -64.3% for the second.

Going from `CCCCN(C)CCNC(=O)c1ccc2c(c1)NC(=O)C(N1CCCCC1)S2` (stereo not drawn) to `CC1CCN(C(=O)CN2C(=O)C(=O)N(C)C2=O)c2ccccc2S1` (stereo not drawn), the “hERG current change (%, negative = inhibition) at 10uM” value rises from 2.48% to 5.74%.

Compared with `O=C(c1ccc(Cl)cc1)C1CCCN(Cc2cccc3cccnc23)C1` (stereo not drawn), `O=C(c1ccc(Cl)cc1)C1CCCN(Cc2cccc3ncccc23)C1` (stereo not drawn) is higher in “hERG current change (%, negative = inhibition) at 10uM” value: -75.9% for the first, -52.1% for the second.

First: O=C(c1ccc(Cl)cc1)C1CCCN(Cc2ccc3nonc3c2)C1 (stereo not drawn)
Second: O=C(c1ccc(Cl)cc1)C1CCCN(Cc2cccc3cnccc23)C1 (stereo not drawn)
The “hERG current change (%, negative = inhibition) at 10uM” value of the first is higher: -34.9% for the first, -44.8% for the second.

First: O=C(c1cccc(Cl)c1)C1CCCN(Cc2cccc3cnccc23)C1 (stereo not drawn)
Second: Cc1cccn2c(=O)c3cc(S(=O)(=O)c4ccc(Br)cc4)c(=N)n(C4CCCC4)c3nc12
The “hERG current change (%, negative = inhibition) at 10uM” value of the first is lower: -32.7% for the first, 9.92% for the second.

First: COc1ccc(NC(=O)C2Cc3cccc(OC)c3O/C2=N\O)cc1 (stereo not drawn)
Second: COc1cc(OC)cc(C(=O)NNC(=S)Nc2ccccc2OC)c1
The “hERG current change (%, negative = inhibition) at 10uM” value of the first is lower: 6.66% for the first, 10.8% for the second.

Compared with `CSCC[C@H](NC(=O)N1CCn2c1nc1ccccc12)C(=O)NCc1ccco1`, `COc1ccc(-n2c(N)c(C(=O)NCc3ccco3)c3nc4ccccc4nc32)c(OC)c1` is higher in “hERG current change (%, negative = inhibition) at 10uM” value: -19.1% for the first, 0.913% for the second.

Going from `CCN(C(=O)COC(=O)c1cc(-c2ccccc2)nc2c1c(C)nn2-c1ccccc1)C1CCS(=O)(=O)C1` (stereo not drawn) to `CCOC(=O)C1CCN(C(=O)CN(c2cc(OC)ccc2OC)S(=O)(=O)c2ccccc2)CC1`, the “hERG current change (%, negative = inhibition) at 10uM” value falls from 21.5% to -2.73%.

Compared with `CCN(CC)CCCNC(=O)c1oc2ccc3c(c2c1C)C(O)CC(C)(C)O3` (stereo not drawn), `CCOc1ccc(CCNC(=O)c2cnccn2)cc1OCC` is higher in “hERG current change (%, negative = inhibition) at 10uM” value: -4.08% for the first, 11.1% for the second.

Going from `Cc1ccc(CNCC(O)(c2ccc(F)cc2)c2ccc(F)cc2)cc1` to `OC(CNCc1ccc(F)cc1)(c1ccc(F)cc1)c1ccc(F)cc1`, the “hERG current change (%, negative = inhibition) at 10uM” value rises from -56.4% to -33.7%.

Going from `Cc1ccc(CNCC(O)(c2ccccc2)c2ccc(F)cc2)cc1` (stereo not drawn) to `OC(CNCc1ccc(F)cc1)(c1ccccc1)c1ccc(F)cc1` (stereo not drawn), the “hERG current change (%, negative = inhibition) at 10uM” value rises from -45.6% to -33.8%.

Compared with `OC(CNCc1ccccc1)(c1ccc(F)cc1)c1ccc(F)cc1`, `COc1ccc(CNCC(O)(c2ccc(F)cc2)c2ccc(F)cc2)cc1` is lower in “hERG current change (%, negative = inhibition) at 10uM” value: -38.1% for the first, -67.3% for the second.

Compared with `Cc1ccc(C(O)(CNCc2ccccc2)c2ccccc2)cc1` (stereo not drawn), `COc1ccc(CNCC(O)(c2ccccc2)c2ccc(F)cc2)cc1` (stereo not drawn) is lower in “hERG current change (%, negative = inhibition) at 10uM” value: -33.9% for the first, -73.3% for the second.

Compared with `Cc1cc(C)cc(C(=O)N2CCC(CCC(=O)NC3CC3)CC2)c1`, `CCOC(=O)C1CCN(C(=O)CN(c2ccc3c(c2)OCCO3)S(=O)(=O)c2ccccc2)CC1` is lower in “hERG current change (%, negative = inhibition) at 10uM” value: -2.09% for the first, -53.1% for the second.

Compared with `CCOC(=O)C1CCN(C(=O)CN(c2cc(Cl)ccc2OC)S(=O)(=O)c2ccccc2)CC1`, `NC(=O)C1CCN(C(=O)CN(c2ccc3c(c2)OCCO3)S(=O)(=O)c2ccccc2)CC1` is higher in “hERG current change (%, negative = inhibition) at 10uM” value: -67% for the first, -18% for the second.

Going from `COC(=O)NCc1ccc(CNC(=O)OC)cc1` to `CCNc1nc2c(c(=O)n(C)c(=O)n2C)n1Cc1ccc(Cl)cc1`, the “hERG current change (%, negative = inhibition) at 10uM” value falls from 4.84% to -7.07%.

First: CSc1cccc(NC(=O)/C=C/c2ccco2)c1
Second: CCNC(=O)COc1ccc(-c2ccccc2)cc1
The “hERG current change (%, negative = inhibition) at 10uM” value of the first is higher: 1.51% for the first, -19.4% for the second.

Compared with `CCOc1cc(-c2nc3ccccc3s2)ccc1O`, `CC[n+]1cccc(-c2nc3ccccc3s2)c1.[I-]` is lower in “hERG current change (%, negative = inhibition) at 10uM” value: 4.57% for the first, -0.683% for the second.

First: CC[n+]1c(/C=C/N(C)c2ccccc2)n(-c2ccccc2)c2ccc(-c3nc4ccccc4s3)cc21.[I-]
Second: COc1ccc(Oc2nnnn2-c2ccccc2)cc1
The “hERG current change (%, negative = inhibition) at 10uM” value of the first is lower: -81.1% for the first, -16.6% for the second.

First: Fc1ccc(Oc2nnnn2-c2ccccc2)cc1
Second: c1ccc(-n2nnnc2Oc2ccc(-n3ccnc3)cc2)cc1
The “hERG current change (%, negative = inhibition) at 10uM” value of the first is higher: 44.8% for the first, -54% for the second.

Going from `CCOC(=O)c1cn2nc(Oc3ccc(C)cc3)ccc2n1` to `CCOC(=O)c1cn2nc(Oc3ccc(C#N)cc3)ccc2n1`, the “hERG current change (%, negative = inhibition) at 10uM” value falls from 1.97% to -54.1%.

Going from `CC1=C/C(=N\OS(=O)(=O)c2ccccc2)C(C)=CC1=O` to `Cc1ccc(S(=O)(=O)c2cc3c(=O)n4cccc(C)c4nc3n(C3CCCCC3)c2=N)cc1`, the “hERG current change (%, negative = inhibition) at 10uM” value rises from -9.37% to 15.7%.

First: O=C(CSc1nnc(COc2ccc(Cl)cc2)o1)N1CCN(c2ccccc2)CC1
Second: COc1ccccc1C1CC(c2ccc(Cl)cc2Cl)Nc2nc(N)nn21 (stereo not drawn)
The “hERG current change (%, negative = inhibition) at 10uM” value of the first is higher: -1.37% for the first, -44.7% for the second.

First: Cc1cccn2c(=O)c3cc(C(=O)NCc4ccco4)c(=N)n(C4CCCCC4)c3nc12
Second: Cc1cccn2c(=O)c3cc(C(=O)NCc4ccco4)c(=N)n(C4CCCC4)c3nc12
The “hERG current change (%, negative = inhibition) at 10uM” value of the first is higher: -77.4% for the first, -78.8% for the second.

`Cc1cccn2c(=O)c3cc(S(=O)(=O)c4ccc(Br)cc4)c(=N)n(C4CCCCC4)c3nc12` was tested, and the “hERG current change (%, negative = inhibition) at 10uM” value was 18.6%.
